Assay results published in PubChem BioAssay AID1159580 (chemical genetic matrix, 2015).
Among all 5,500 compounds or so, about 2,000 (36%) were called active. Roughly 18% stayed inconclusive and do not appear here. Rule as the data show it: active = normalized growth mostly below about 0.91 (no sharp cut-off); inconclusive = no clear call, values can overlap the other calls; inactive = mostly above about 0.92. This is one part of the list.

Experiment: chemical genetic growth profiling, strain panel (AID 1159580);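 also: tested at 20 µM; growth read once vehicle control cultures reached saturation at 30 °C; 1 = growth at the plate median or of vehicle wells; lower values mean less growth of the strain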
Conditions: S. cerevisiae deletion strains, growth OD
[1] = locus YAR019C, strain CDC15, active compounds read low
[2] = locus YBL105C, strain PKC1, active compounds read low
[3] = locus YBR135W, strain CKS1, active compounds read low
[4] = locus YBR136W, strain MEC1, active compounds read low
[5] = locus YBR160W, strain CDC28, active compounds read low
[6] = locus YDL017W, strain CDC7, active compounds read low
[7] = locus YDL028C, strain MPS1, active compounds read low
[8] = locus YDL101C, strain DUN1, active compounds read low
[9] = locus YDL108W, strain KIN28, active compounds read low
[10] = locus YDL132W, strain cdc53, active compounds read low
[11] = locus YDL214C, strain PRR2, active compounds read low
[12] = locus YDR052C, strain DBF4, active compounds read low
[13] = locus YDR054C, strain cdc34, active compounds read low
[14] = locus YDR226W, strain ADK1, active compounds read low
[15] = locus YDR477W, strain SNF1, active compounds read low
[16] = locus YER123W, strain YCK3, active compounds read low
[17] = locus YER133W, strain GLC7, active compounds read low
[18] = locus YFL009W, strain cdc4, active compounds read low
[19] = locus YFL029C, strain CAK1, active compounds read low
[20] = locus YFR003C, strain YPI1, active compounds read low
[21] = locus YFR019W, strain FAB1, active compounds read low
[22] = locus YFR028C, strain CDC14, active compounds read low
[23] = locus YGR040W, strain KSS1, active compounds read low
[24] = locus YGR052W, strain FMP48, active compounds read low
[25] = locus YGR092W, strain DBF2, active compounds read low
[26] = locus YHR030C, strain SLT2, active compounds read low
[27] = locus YHR079C, strain IRE1, active compounds read low
[28] = locus YHR082C, strain KSP1, active compounds read low
[29] = locus YHR205W, strain SCH9, active compounds read low
[30] = locus YIL147C, strain SLN1, active compounds read low
[31] = locus YJL095W, strain BCK1, active compounds read low
[32] = locus YJL128C, strain PBS2, active compounds read low
[33] = locus YJL157C, strain FAR1, active compounds read low
[34] = locus YJR016C, strain ILV3, active compounds read low
[35] = locus YJR066W, strain TOR1 (second series), active compounds read low
[36] = locus YJR066W, strain TOR1, active compounds read low
[37] = locus YKL048C, strain ELM1, active compounds read low
[38] = locus YKL067W, strain YNK1, active compounds read low
[39] = locus YKL101W, strain HSL1, active compounds read low
[40] = locus YKL193C, strain SDS22, active compounds read low
[41] = locus YKL203C, strain TOR2, active compounds read low
[42] = locus YLR113W, strain HOG1, active compounds read low
[43] = locus YLR133W, strain CKI1, active compounds read low
[44] = locus YLR403W, strain SFP1, active compounds read low
[45] = locus YML070W, strain DAK1, active compounds read low
[46] = locus YMR001C, strain CDC5, active compounds read low
[47] = locus YMR205C, strain PFK2 (second series), active compounds read low
[48] = locus YMR277W, strain FCP1, active compounds read low
[49] = locus YNL006W, strain LST8, active compounds read low
[50] = locus YNL020C, strain ARK1, active compounds read low
[51] = locus YNL161W, strain CBK1, active compounds read low
[52] = locus YNL183C, strain NPR1, active compounds read low
[53] = locus YNL207W, strain RIO2, active compounds read low
[54] = locus YNL222W, strain SSU72, active compounds read low
[55] = locus YNL307C, strain MCK1 (second series), active compounds read low
[56] = locus YOL078W, strain AVO1, active compounds read low
[57] = locus YOL136C, strain PFK27, active compounds read low
[58] = locus YOR061W, strain CKA2, active compounds read low
[59] = locus YOR119C, strain RIO1, active compounds read low
[60] = locus YOR231W, strain MKK1, active compounds read low
[61] = locus YOR329C, strain SCD5, active compounds read low
[62] = locus YPL031C, strain PHO85, active compounds read low
[63] = locus YPL153C, strain RAD53, active compounds read low
[64] = locus YPL204W, strain HRR25, active compounds read low
[65] = locus YPL209C, strain IPL1, active compounds read low
[66] = locus YPL256C, strain CLN2, active compounds read low
[67] = locus YPR025C, strain CCL1, active compounds read low
[68] = locus YPR106W, strain ISR1, active compounds read low
[69] = locus YPR111W, strain DBF20, active compounds read low
[70] = strain NNK1, active compounds read low
[71] = strain TSCII, active compounds read low

Measured: normalized growth

O=C(Nc1ccc(OC(F)(F)F)cc1)N1CCN(c2nc(-c3ccccc3)ns2)CC1
active: [29] 0.51 | [42] 0.733 | [66] 0.832
inactive: [1] 1 | [2] 1 | [3] 0.992 | [4] 0.992 | [5] 0.991 | [6] 0.992 | [7] 1.01 | [8] 0.97 | [9] 0.998 | [10] 1 | [11] 0.802 | [12] 0.992 | [13] 1 | [14] 0.995 | [15] 0.957 | [16] 0.861 | [17] 0.97 | [18] 0.991 | [19] 0.989 | [20] 0.98 | [21] 0.924 | [22] 0.997 | [23] 0.933 | [24] 0.906 | [25] 0.898 | [26] 0.893 | [27] 0.864 | [28] 0.905 | [30] 0.994 | [31] 0.91 | [32] 0.843 | [33] 0.888 | [34] 1 | [35] 0.858 | [36] 1.01 | [37] 0.867 | [38] 0.844 | [39] 0.79 | [40] 0.987 | [41] 1.01 | [43] 0.826 | [44] 0.905 | [45] 0.856 | [46] 0.992 | [47] 0.793 | [48] 0.989 | [49] 0.994 | [50] 0.818 | [51] 0.983 | [52] 0.815 | [53] 0.982 | [54] 0.994 | [55] 0.805 | [56] 0.997 | [57] 0.772 | [58] 0.856 | [59] 1 | [60] 0.843 | [61] 0.984 | [62] 0.952 | [63] 0.909 | [64] 0.941 | [65] 0.994 | [67] 1 | [68] 0.929 | [69] 0.925 | [70] 0.909 | [71] 0.979

O=C(Nc1ccc(OC(F)(F)F)cc1)OC1CN(C(c2ccccc2)c2ccccc2)C1
inactive: [1] 1 | [2] 0.995 | [3] 0.996 | [4] 0.999 | [5] 0.999 | [6] 0.999 | [7] 1 | [8] 0.984 | [9] 0.991 | [10] 1 | [11] 0.993 | [12] 0.99 | [13] 0.988 | [14] 0.995 | [15] 0.988 | [16] 0.96 | [17] 0.992 | [18] 0.988 | [19] 0.992 | [20] 0.998 | [21] 0.983 | [22] 1.01 | [23] 0.987 | [24] 1.1 | [25] 0.961 | [26] 0.9 | [27] 1.02 | [28] 1.06 | [29] 0.981 | [30] 1 | [31] 0.96 | [32] 0.993 | [33] 0.986 | [34] 1.01 | [35] 0.981 | [36] 0.98 | [37] 0.961 | [38] 0.969 | [39] 0.982 | [40] 1.01 | [41] 1.02 | [42] 0.943 | [43] 0.972 | [44] 0.973 | [45] 0.966 | [46] 1 | [47] 0.967 | [48] 1.01 | [49] 0.994 | [50] 0.969 | [51] 1 | [52] 0.969 | [53] 0.985 | [54] 1 | [55] 1 | [56] 1 | [57] 0.986 | [58] 0.987 | [59] 1.06 | [60] 1.01 | [61] 0.999 | [62] 0.99 | [63] 0.961 | [64] 0.96 | [65] 0.984 | [66] 1 | [67] 1 | [68] 0.991 | [69] 0.977 | [70] 0.981 | [71] 1.01
